Experimental data reported in PubChem BioAssay AID1851 (National Center for Advancing Translational Sciences (NCATS), 2009).
Values joined by “and” are separate entries in the source; they are usually repeats but may differ in a detail not shown here. Equal values may be shown once. About 2,600 (16%) of roughly 16,000 compounds were called active. Inconclusive results (about 20%) are left out. The sample holds actives, similar compounds and a random draw of the others, so the mix is not that of the screen. A number with no mark means an inactive call. Calls come from the whole dose curve; as a rule, active = well fitted curve in the direction sought with a large enough effect; inconclusive = small, poorly fitted or top-dose-only effect, or effect the other way; inactive = no such curve, though single readings can be large or run the other way.

The molecules below were run against Cytochrome P450 2D6 (Homo sapiens) (UniProt P10635) (assay: Cytochrome panel assay with activity outcomes). Conditions: recombinant CYP, pro-luciferin dealkylation, luminescence, p450-cyp2d6; series mostly up to 57.1 µM.
% is set by controls: 0 for no effect and ±100 for the full control effect.

Cytochrome P450 2D6 (Homo sapiens), sequence (P10635 whole entry, looked up): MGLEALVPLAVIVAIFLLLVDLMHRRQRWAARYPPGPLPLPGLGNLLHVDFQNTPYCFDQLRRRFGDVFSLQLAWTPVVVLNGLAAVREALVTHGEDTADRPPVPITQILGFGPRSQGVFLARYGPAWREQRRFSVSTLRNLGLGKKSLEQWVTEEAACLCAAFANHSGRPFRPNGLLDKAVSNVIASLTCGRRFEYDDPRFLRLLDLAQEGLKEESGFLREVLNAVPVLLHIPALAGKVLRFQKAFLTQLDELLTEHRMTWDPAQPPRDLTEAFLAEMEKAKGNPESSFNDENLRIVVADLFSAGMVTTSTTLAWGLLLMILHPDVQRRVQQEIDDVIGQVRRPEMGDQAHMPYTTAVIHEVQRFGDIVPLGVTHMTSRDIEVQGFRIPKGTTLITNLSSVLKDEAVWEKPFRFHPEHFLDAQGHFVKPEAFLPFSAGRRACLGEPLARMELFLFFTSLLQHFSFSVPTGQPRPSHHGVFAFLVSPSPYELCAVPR

SMILES	activity, negative = inhibition	AC50
COc1ccc(C[C@@H](N)c2ccc(OC)cc2)cc1		0.631 µM (active)
N=C1c2ccccc2CN1NC(=O)c1ccc(Cl)cc1		0.794 µM (active)
c1ccc(N2CC3(CCNCC3)C2)cc1		inactive
CCOC(=O)c1cncn1[C@@H](C)c1ccccc1		inactive
CC[N+](CC)(CCCNC1=CC(=O)C(NCCC[N+](CC)(CC)Cc2ccccc2)=CC1=O)Cc1ccccc1		inactive
NC[C@H](O)c1ccc(O)cc1		inactive
COc1cc2c(cc1OC)[C@H](C)NCC2	-5.44% [at 25.6 µM]	
N[C@@H](Cn1ccc(=O)n(Cc2ccc(C(=O)O)cc2)c1=O)C(=O)O		inactive
COC(=O)Nc1nc2ccc(C(=O)c3cccs3)cc2[nH]1		inactive
O=C(/C=C\c1ccc(Cl)cc1)N[C@@]12CCC(=O)[C@@H]3Oc4c(O)ccc5c4[C@@]31CCN(CC1CC1)[C@@H]2C5		5.01 µM (active)
C[C@@H]1O[C@H](O[C@H]2C[C@@H](O)[C@@]3(CO)[C@H]4[C@@H](O)C[C@]5(C)[C@@H](C6=CC(=O)OC6)CC[C@]5(O)[C@H]4CC[C@]3(O)C2)[C@@H](O)[C@H](O)[C@@H]1O		inactive
O=C(O)c1cc[c]([Hg][S]c2ncnc3nc[nH]c23)cc1		1 µM (active)
CCOC(=O)c1c(NC(=O)C(c2ccccc2)c2ccccc2)sc2c1C1CCN2CC1		inactive
CCN(CC)CC#CCOC(=O)[C@@](O)(c1ccccc1)C1CCCCC1		10 µM (active)
CC[C@@H]1[C@@H]2C[C@H]3[C@H]4N(C)c5ccccc5[C@@]45C[C@@H]([C@@H]2[C@@H]5O)N3[C@H]1O		3.98 µM (active)
O=C(C[n+]1ccc2ccccc2c1)c1ccc2ccc3ccccc3c2c1		0.794 µM (active)
O=C(O)Cc1cnc[nH]1		inactive
C[C@@H]1O[C@@H](O[C@H]2C[C@@H](O)[C@]3(CO)[C@@H]4[C@@H](O)C[C@]5(C)[C@H]([C@@H]6COC(=O)C6)CC[C@@]5(O)[C@H]4CC[C@@]3(O)C2)[C@H](O)[C@H](O)[C@@H]1O		inactive
COc1ccc2c(c1O)-c1c(OC)c(OC)cc3c1[C@H](C2)N(C)CC3		inactive
O=C(O)CCCc1ccc(N(CCCl)CCCl)cc1	1.05% [at 25.6 µM]	
N[C@@H](Cc1cc(Br)c(O)c(Br)c1)C(=O)O	10.2% [at 11.4 µM]	
c1ccc([C@H]2CNCc3ccccc32)cc1		5.01 µM (active)
CCN1C[C@@]2(COC)CC[C@H](OC)[C@]34[C@@H]1[C@]1(OCO[C@@]15C[C@@H](OC)C1C[C@H]3[C@H]5[C@@H]1OC)[C@H](O)[C@@H]24		inactive

SMILES	activity, negative = inhibition	AC50
c1ccc2c(N3CCNCC3)cccc2c1		15.8 µM (active)
O=C(O)C[C@H]1NCc2cc3ccccc3nc21	3.21% [at 11.4 µM]	
c1cc(CCN2CCCCC2)ccn1	-18.4% [at 11.4 µM]	
COC1=CC(=O)O[C@@H](/C=C\c2ccccc2)C1	0.589% [at 25.6 µM]	
N[C@@H](Cc1ccccc1)P(=O)(O)O	-3.26% [at 11.4 µM]	
O=C(O)CNC(=O)[C@@H](CS)Cc1ccccc1		inactive
Clc1cncc(N2CCNCC2)n1		inactive
COc1ccc(OC)c([C@H](O)[C@H](C)N)c1		inactive
CC[C@H](C(=O)[C@H](C)[C@H](O)[C@H](C)CCc1ccc(C)c(O)c1C(=O)O)[C@H]1O[C@](CC)([C@@H]2CC[C@@](O)(CC)[C@H](C)O2)C[C@H]1C	1.12% [at 25.6 µM]	
O=C(O)C(C(=O)O)P(=S)(S)c1ccccc1 (stereo unspecified)	8.23% [at 11.4 µM]	
CC(C)N(CC[C@@](C(N)=O)(c1ccccc1)c1ccccn1)C(C)C		inactive
FC(F)(F)c1nc2ccc(SSc3ccc4nc(C(F)(F)F)[nH]c4c3)cc2[nH]1	-8.27% [at 11.4 µM]	
O=C(CCCC1=NS(=O)(=O)c2ccccc2N1)N1CCC2(CC1)OCCO2		inactive
CCN1CCC[C@@H](OC(=O)C(c2ccccc2)c2ccccc2)C1		1.58 µM (active)
Cc1ccc(C(=O)C2C(=O)c3ccccc3C2=O)cc1		inactive
COc1ccc2[nH]cc(CCN)c2c1		inactive
c1ccc(C2CC2)c(OCC2=NCCN2)c1		25.1 µM (active) and 5.01 µM (active)
CCSCC[C@H](N)C(=O)O	2.98% [at 11.4 µM]	
O=[N+]([O-])c1ccc(N2CCNCC2)cc1NC1CC1		inactive
C[C@]12CC[C@H](O)C[C@@H]1CC[C@H]1[C@H]2CC[C@]2(C)C(=O)CC[C@@H]12		inactive
CN1[C@@H]2CC[C@H]1CC(O)C2 (stereo partly specified)	-4.03% [at 25.6 µM]	
C1CCc2nnnn2CC1	-0.778% [at 25.6 µM]	
CCCN1CCC[C@@H]2Cc3[nH]ncc3C[C@H]21		inactive

SMILES	activity, negative = inhibition	AC50
Oc1ccc2[nH]cc(CCCCN3CC=C(c4ccccc4)CC3)c2c1		inactive
N[C@H](Cc1c[nH]c2ccccc12)P(=O)(O)O	-0.254% [at 11.4 µM]	
CCC[C@@](C)(COC(N)=O)COC(=O)NC(C)C	-0.665% [at 25.6 µM]	
CN1C(=O)C(C2c3ccccc3C(=O)N2Cc2ccc([N+](=O)[O-])cc2)C(=O)N(C)C1=O (stereo unspecified)		inactive
CCC12C=CCN3CCC4(c5cc(Br)c(OC)cc5N(C)C4C(O)(C(=O)OC)C1OC(C)=O)C32 (stereo unspecified)		2.51 µM (active)
C=CCN1C[C@H](C)N([C@@H](c2ccccc2)c2ccc(C(=O)N(CC)CC)cc2)C[C@H]1C		inactive
CC(C)C(=O)Nc1ccc([N+](=O)[O-])c(C(F)(F)F)c1		inactive
C[C@@]12C(=O)OC(=O)[C@@]1(C)[C@H]1CC[C@@H]2O1		inactive
c1ccc(N2CC[C@@]3(CCCNC3)C2)nc1		inactive
CCN1C[C@]2(C)CC[C@@H](O)[C@]34[C@@H]5CC6[C@@H](OC)C[C@@](O)([C@H]5[C@@H]6O)[C@@H](C[C@@H]23)[C@H]14		inactive
N[C@@H](CCCP(=O)(O)O)C(=O)O		inactive
O=c1c(O)c(-c2cc(O)c(O)c(O)c2)oc2cc(O)cc(O)c12		inactive
Cn1c(=O)c2[nH]cnc2n(C)c1=O	2.65% [at 25.6 µM]	
CN1CCc2nc3sc(C(=O)NC(C)(C)C)c(N)c3cc2C1		inactive
CC(C)CN1CC[C@@]2(CCCN(C(=O)Oc3ccccc3)C2)C1		6.31 µM (active)
C[N+]1(C)CCN(c2ccccc2)CC1		inactive
Cc1noc(C)c1C(=O)N1CCC2(CCCN(CC(C)C)C2)CC1		12.6 µM (active)
NCCP(=O)(O)O	19.4% [at 11.4 µM]	
COC(=O)[C@@H]1[C@@H]2C[C@H]3c4[nH]c5cc(OC)ccc5c4CCN3C[C@@H]2C[C@H](OC(=O)/C=C\c2cc(OC)c(OC)c(OC)c2)[C@H]1OC		inactive
C[C@@H](Cc1cccc(C(F)(F)F)c1)NCCCc1ccccc1		0.0126 µM (active)
NN=C(N)N		inactive
N[C@H](CCCCCP(=O)(O)O)C(=O)O		inactive
COc1cc(C[C@H](C)N)c(OC)cc1I		25.1 µM (active)

SMILES	activity, negative = inhibition	AC50
CCn1c(O)c(C(c2ccccn2)c2c(O)n(CC)c(=S)[nH]c2=O)c(=O)[nH]c1=S		inactive
O=C(Cn1ncc2ccsc2c1=O)N1CCC2(CC1)OCCO2		inactive
COC(=O)C1=CCCN(C)C1		inactive
CC[C@H](Oc1ccc(Cl)cc1)C(=O)OC1C[C@H]2CC[C@@H](C1)N2C (stereo partly specified)		0.00631 µM (active)
CCCN1CCC[C@H](c2cccc(O)c2)C1		inactive
COc1cc2c(cc1OC)[C@@H]1C(=O)c3ccc4c(c3O[C@@H]1CO2)C=CC(C)(C)O4		0.0631 µM (active)
c1ccc2nc(N3CCNCC3)ccc2c1		inactive
NCCc1ccc(S(=O)(=O)F)cc1		39.8 µM (active)
Cc1ccc(N(C)C(=O)Oc2cccc3ccc(C)nc23)cc1		inactive
O=C(Nc1ccc(Cl)cc1C(=O)c1ccccc1Cl)c1ccco1		inactive
C=CCN1C[C@H](C)N([C@H](c2ccc(C(=O)N(CC)CC)cc2)c2cccc(O)c2)C[C@H]1C		inactive
CCCCc1ccc(C(=O)O)nc1		inactive
CNC[C@H](O)c1ccc(OC(=O)C(C)(C)C)c(OC(=O)C(C)(C)C)c1		inactive
CN1CCN(c2ccc3ccccc3n2)CC1		inactive
CC(C)[N+](C)(CCOC(=O)C1c2ccccc2Oc2ccccc21)C(C)C		31.6 µM (active) and 1.26 µM (active)
C(=C/c1ccccc1)/CN1CCN(CCOC(c2ccccc2)c2ccccc2)CC1		5.01 µM (active)
c1ccc2c(c1)Sc1ccccc1N2C[C@H]1CN2CCC1CC2		0.398 µM (active)
c1ccc(CN2CCC3(CCNCC3)CC2)cc1		inactive
CN1[C@@H]2CC[C@H]1CC(OC(=O)c1cc(Cl)cc(Cl)c1)C2 (stereo partly specified)		0.00794 µM (active)
COC(=O)c1c(C)ccc2c(O)c3c(cc12)C(=O)c1c2c(cc(O)c1C3=O)[C@@]1(C)O[C@@](C)(O2)[C@@H](O)[C@H](N(C)C)[C@H]1O	-17.5% [at 11.4 µM]	
NC(N)=NC(=O)c1nc(Cl)c(N)nc1N		inactive
c1cncc(CNc2cc(-c3ccc4c(c3)OCO4)ncn2)c1		20 µM (active)
